Source: PubChem BioAssay (National Center for Advancing Translational Sciences (NCATS))
SMN2 splice up: SMN2 splice variant enhancement; HEK293 SMN2-luciferase splicing reporter, luminescence, 30-36 h; Potency, µM (top dose mostly 46.1 µM), most hits filed as activators; 2.8% of 210,000 active; AID 1458; note: nearly all actives have a fitted effect of over 55% in size
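HEK293 cells carry an SMN2 minigene-luciferase reporter in which exon 7 inclusion puts luciferase in frame. Cells were seeded at 2000 cells/well, attached for 10-12 hours, then exposed to compounds for 30-36 hours at 37C before ONE-Glo luminescence.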
NPC1 prom act: activators of NPC1 promoter | Potency, µM (series often up to 9.22 µM), actives largely listed as activators | 2.4% of 320,000 active | AID 485313 | Huh7 NPC1 promoter luciferase reporter, 24 h; note: nearly all actives have a fitted effect of over 60% in size
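Readout is luciferase luminescence, reflecting NPC1 promoter activation in stably transfected Huh7 cells after 24 h compound exposure at 37 °C in reduced-serum medium with 10% FBS.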
ELG1 repair inh: inhibitors of ELG1-dependent DNA repair in HEK293T cells; HEK293T ELG1-luciferase reporter, luminescence, 16 h; DNA damage induced by 5-fluorouridine; 2.3% of 330,000 active; AID 504467; Potency, µM (top dose mostly 46.1 µM), actives largely listed as inhibitors; note: nearly all actives have a fitted effect of over 55% in size
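HEK293T cells expressing luciferase-tagged ELG1 (2,000/well) received 5-Fluorouridine plus compound or DMSO for 16 hr at 37 °C. Luciferase was read by ONE-Glo luminescence after 30 min at room temperature.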
Rab9 prom act: activators of Rab9 promoter; Potency, µM (series often up to 9.22 µM), actives largely listed as activators; Huh7 Rab9 promoter-luciferase reporter, luminescence, 24 h; 2.8% of 320,000 active; note: nearly all actives have a fitted effect of over 60% in size
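Steps: seed 1500 Huh7 Rab9-luc cells per well, rest 2 h at 37 °C; add compound in DMSO; incubate 24 h; add luciferase reagent, 10 min ambient; read luminescence.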
ELG1 genotox: genotoxicity induction in ELG1-luciferase HEK293T cells. 1.3% of 330,000 active. Potency, µM (top dose mostly 46 µM), hits mostly activators. HEK293T ELG1-luciferase reporter, luminescence, 16 h; note: nearly all actives have a fitted effect of over 60% in size
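Cells (2,000/well) expressing the ELG1-luciferase fusion are dosed by pin tool and kept 16 hr at 37 °C, 5% CO2. Signal comes from ONE-Glo luciferase reagent after 30 min at room temperature.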
FLuc modulator: firefly luciferase modulation, counter-screen for miR-21 project; 6.9% of 360,000 active; P08659; Potency, µM (doses to about 57.5 µM), hits mostly inhibitors; AID 588342; purified FLuc, Km substrates, luminescence inhibition; note: nearly all actives have a fitted effect of over 55% in size
Target sequence (P08659 whole entry, looked up): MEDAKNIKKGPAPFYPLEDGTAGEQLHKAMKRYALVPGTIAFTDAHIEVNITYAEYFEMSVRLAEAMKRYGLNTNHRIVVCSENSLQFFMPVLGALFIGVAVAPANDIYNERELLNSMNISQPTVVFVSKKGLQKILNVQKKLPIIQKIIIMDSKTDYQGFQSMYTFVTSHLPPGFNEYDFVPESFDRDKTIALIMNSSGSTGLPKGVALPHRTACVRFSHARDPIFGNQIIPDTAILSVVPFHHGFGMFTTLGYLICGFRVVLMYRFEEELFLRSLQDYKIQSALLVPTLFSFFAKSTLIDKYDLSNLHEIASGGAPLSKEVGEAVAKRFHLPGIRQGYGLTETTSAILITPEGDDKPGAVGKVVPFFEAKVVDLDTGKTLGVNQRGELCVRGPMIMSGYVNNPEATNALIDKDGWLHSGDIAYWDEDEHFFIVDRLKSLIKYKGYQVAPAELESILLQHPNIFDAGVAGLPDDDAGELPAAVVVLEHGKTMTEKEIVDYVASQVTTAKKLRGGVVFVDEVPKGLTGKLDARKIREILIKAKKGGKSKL
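Purified P. pyralis luciferase (10nM final) with 10uM D-luciferin and 10uM ATP (Km levels) in 50mM Tris acetate pH 7.5, 10mM Mg acetate, 0.01% Tween-20, 0.05% BSA; qHTS 6-point titration, ~60 µM downward; luminescence read.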
Numbers stand for hits; i = inactive; ? = inconclusive; nt = no result shown; [ ] = remark or other dose. A selection: hits, their analogues and other compounds. The true share with any hit is near 9.4%. Calls come from the whole dose curve; as a rule, active = well fitted curve in the direction sought with a large enough effect; inconclusive = small, poorly fitted or top-dose-only effect, or another doubt; inactive = no such curve, though single readings can be large; an effect the other way counts as inactive or inconclusive.

SMILES	SMN2 splice up	NPC1 prom act	ELG1 repair inh	Rab9 prom act	ELG1 genotox	FLuc modulator
CN(C)c1ccc(/C=C/C(=O)c2ccc3c(c2)OCO3)cc1	nt	?	?	?	?	2.69µM
CCc1ccc2nc(NC(=O)c3ccc(N4C(=O)CCC4=O)cc3)sc2c1	nt	i	?	i	i	8.49µM
O=C1c2ccccc2C(=O)c2c(Nc3ccc(CCO)cc3)ccc(O)c21	nt	?	15µM	?	i	?
COc1ccc(C(=O)NC(=S)N2CCOCC2)cc1[N+](=O)[O-]	nt	i	i	i	i	i
CC(=O)c1cccc(N2C(=O)CN(S(C)(=O)=O)CC2(C)C(=O)NC2CCCC2)c1 (stereo not given)	nt	nt	nt	nt	nt	i
Cc1cc(C(=O)CSc2cccc[n+]2[O-])c(C)n1-c1ccccc1	1µM	0.447µM	?	0.447µM	?	1.69µM
Nc1nc2ccccc2n1/N=C/c1ccc(-c2ccccc2)o1	i	?	?	4µM	?	?
CC(=O)Nc1ccc(C(=O)N/N=C/c2ccccc2OCc2ccccc2)cc1	i	i	?	i	i	17µM
Cc1ccc(C2CC(=O)n3nc(-c4ccc(Cl)cc4)nc3S2)cc1 (stereo not given)	i	nt	nt	nt	nt	?
O=C(CN1CCCCC1)Nc1ccc(S(=O)(=O)NC2CCCCC2)cc1	i	i	i	i	i	i
CCc1ccc(NC(=O)c2noc3c2CCc2ccccc2-3)cc1	i	i	?	?	?	10.7µM
O=C(Nc1nccs1)c1ccc(S(=O)(=O)NCC2CCCCC2)cc1	i	i	i	i	i	i
Cn1c(SCC(=O)Nc2nccs2)nnc1-c1ccc(S(=O)(=O)N2CCCC2)cc1	i	i	i	i	i	i
O=C(c1ccccc1F)N(Cc1ccc(F)cc1)C1CCS(=O)(=O)C1 (stereo not given)	i	i	i	i	i	i
Cc1cc(C)cc(NC(=O)CCc2c(C)nn(-c3ccc(N4CCOCC4)nn3)c2C)c1	nt	i	i	i	i[9.26 µM]	15.1µM
COc1ccc(NC(=O)/C(C#N)=C/c2ccc(-c3ccccc3C(=O)O)o2)cc1	nt	i	i	i	i	6.7µM
COc1cc(CN(C(=O)c2cc3ccccc3oc2=O)C2CCS(=O)(=O)C2)cc(OC)c1OC (stereo not given)	i	i	i	i	i	i
COc1ccc(C(=O)Nc2nc(-c3cccs3)c(NC(C)=O)s2)cc1	i	i	?	i	i	i
COc1ccccc1/C=C/C(C)=O	i	i	i	i	i	i
CCS(=O)(=O)c1ccc(O)c(Nc2cc(C)nc(SC)n2)c1	nt	nt	nt	nt	nt	i
C/C(=N/NC(=O)c1cccc(N2CCCC2=O)c1)c1ccc(Br)cc1	nt	i	i	i	i	15µM
CC(C)(C)OC(=O)N1CCC[C@H]1C(=O)N/N=C/c1cccc2nccnc12	nt	i	i	i	i	17µM
Cc1ccc(-c2cc(C(=O)N3CCCC3)c3ccccc3n2)s1	nt	i	?	i[1.84 µM]	i	5.36µM
Cc1ccc(C)c2sc(NC(=O)c3ccc(N4C(=O)CCC4=O)cc3)nc12	i	i	i	i	i	i
O=C(Nc1ccc(Br)cc1)C1Cc2ccccc2O/C1=N\O (stereo not given)	nt	3.2µM	?	2.8µM	18µM	?
SMILES	SMN2 splice up	NPC1 prom act	ELG1 repair inh	Rab9 prom act	ELG1 genotox	FLuc modulator
Cc1ccc(-c2cc(-c3nnc(SCC(=O)NCC(C)C)n3N)c3ccccc3n2)cc1	i	i	i	i	i	16.9µM
CCCN(C(=O)c1ccco1)c1nnc(-c2ccccc2C)s1	nt	i	i	?	?	12µM
CCOc1ccc(NC(=O)c2ccco2)cc1	10µM	0.708µM	?	0.631µM	?	4.78µM
O=C(O)c1ccccc1NS(=O)(=O)c1ccc(NNC(=S)Nc2ccc(OC(F)F)cc2)c([N+](=O)[O-])c1	i	i	i	i	i	19µM
Cc1cccc(C(=O)Nc2nc3c(s2)CCCC3)c1	nt	nt	nt	nt	nt	1.35µM
O=C(Nc1nnc(-c2ccc(Br)cc2)o1)c1ccco1	nt	i	?	?	i	2.7µM
O=C(Nc1cccc(-c2cn3ccccc3n2)c1)C1CC1	?	i	?	i	?	13µM
CCOC(=O)c1ccccc1NC(=O)N1CCN2CCCCC2C1 (stereo not given)	nt	nt	nt	nt	nt	i
CCCCCCN(CCCCCC)C(=O)Cc1c(-c2ccc(Cl)cc2)[nH]c2ccc(Cl)cc12	i	nt	nt	nt	nt	nt
Cc1ccc2nc(SCC(=O)Nc3ncccn3)[nH]c2c1	nt	i	?	i	i	i
CCOC(=O)CNC(=O)c1ccc2c(c1)OCCO2	i	?	?	?	?	19µM
CN(C)c1ccc(N=Cc2nc(-c3ccccc3)oc2O)cc1	i	?	?	i	i	?
COc1ccc(N=C2SC(CC(=O)Nc3ccccc3)C(=O)N2Cc2ccco2)cc1 (stereo not given)	nt	i	?	i	i	i
COc1ccc(OC)c(S(=O)(=O)N2CCC(n3c(C)nc4cccnc43)CC2)c1	nt	nt	nt	nt	nt	i
CC(=O)Oc1ccc2occ(-c3ccccc3)c2c1	nt	?	i	i	i	19µM
Cc1cc(/C=C2/SC(=S)N(c3ccc([N+](=O)[O-])cc3)C2=O)c(C)n1-c1cccnc1	i	i	i	i	i	i
Cc1cccc(OC(=O)c2cc(-c3ccc4c(c3)OCCO4)on2)c1	nt	nt	nt	nt	nt	4.8µM
O=C(OCC(=O)N1CCN(C(=O)c2ccco2)CC1)c1cc(-c2ccc(Cl)c(Cl)c2Cl)nc2ccccc12	i	i	?	i	i	i
CC1CCc2onc(C(=O)N3CCN(c4ccc(F)cc4)CC3)c2C1 (stereo not given)	nt	nt	nt	nt	nt	i
COc1ccccc1/C=C/C=N/NC(=O)c1cc(-c2ccco2)[nH]n1	nt	i	i	i	i	17µM
CC(C)(C)c1ccc(-c2nc(C=O)c3ccccn23)cc1	i	i	?	i	i	15µM
COc1ccc(C(=O)NCC2(N3CCN(C)CC3)CCCCC2)cc1	nt	nt	nt	nt	nt	i
O=C1C/C(=C\c2c(F)cccc2Cl)N2CCC1CC2	i	i	i	i	i	i
CC(=O)c1c(C)[nH]c(C(=O)CN(C)CC(=O)Nc2ccccc2Cl)c1C	nt	nt	18µM	nt	i	nt
COC(=O)c1c(NC(=O)c2ccc(C)o2)sc2c1CCCCC2	14µM	3.5µM	?	3.5µM	10µM	12µM
SMILES	SMN2 splice up	NPC1 prom act	ELG1 repair inh	Rab9 prom act	ELG1 genotox	FLuc modulator
COc1cc(-c2ccc(N=Nc3ccc4c(S(=O)(=O)O)cc(S(=O)(=O)O)c(N)c4c3O)c(OC)c2)ccc1N=Nc1ccc2c(S(=O)(=O)O)cc(S(=O)(=O)O)c(N)c2c1O	i	nt	nt	nt	nt	nt
Cc1cccc(NC(=O)CN2CCN(C(=O)c3ccc(-c4nc5ccccc5s4)o3)CC2)c1C	nt	i	?	i	i	24µM
O=C(OCCc1cc2ccccc2c(=O)o1)c1ccco1	nt	i	i	i	i	5.36µM
O=C(NCc1cccnc1)[C@@H]1[C@@H](C(=O)O)[C@H]2CC[C@@H]1O2	i[9.22 µM]	nt	nt	nt	nt	nt
CCc1nn(CC(=O)Nc2cccc(C(C)=O)c2)c(=O)c2cc3sccc3n12	i	nt	nt	nt	nt	?
CN1CCN(c2ncc3c(n2)CCN(Cc2cc(Br)cs2)C3)CC1	nt	nt	nt	nt	nt	i
